Data reported in PMC11006913.

Key:
Assay in all cases: PBM; 200 nM protein, PBS
Conditions in all cases: dsDNA, one strand shown
[1] = target: HESX1 (Homo sapiens, UniProt Q9UBX0 95-180, R165K)
[2] = target: SHOX (Homo sapiens, UniProt O15266 103-189)
[3] = target: HESX1 (Homo sapiens, UniProt Q9UBX0 95-180)
[4] = target: SHOX (Homo sapiens, UniProt O15266 103-189, R173C)
[5] = target: HESX1 (Homo sapiens, UniProt Q9UBX0 95-180, R109Q)
[6] = target: HESX1 (Homo sapiens, UniProt Q9UBX0 95-180, P111T)
[7] = target: HESX1 (Homo sapiens, UniProt Q9UBX0 95-180, F115L)
[8] = target: ALX4 (Homo sapiens, UniProt Q9H161 200-286, Q225E)
[9] = target: MSX2 (Homo sapiens, UniProt P35548 130-214, R199I)
[10] = target: ALX1 (Homo sapiens, UniProt Q15699 118-204, L144V)
[11] = target: ALX3 (Homo sapiens, UniProt O95076 139-225, N203Q)
[12] = target: ALX1 (Homo sapiens, UniProt Q15699 118-204, L144R)
[13] = target: ALX3 (Homo sapiens, UniProt O95076 139-225)
[14] = target: PROP1 (Homo sapiens, UniProt O75360 56-141)
[15] = target: PROP1 (Homo sapiens, UniProt O75360 56-141, R99H)
[16] = target: ALX3 (Homo sapiens, UniProt O95076 139-225, L168Q)
[17] = target: ALX3 (Homo sapiens, UniProt O95076 139-225, L168V)
[18] = target: PROP1 (Homo sapiens, UniProt O75360 56-141, F88S)
[19] = target: ALX1 (Homo sapiens, UniProt Q15699 118-204)
[20] = target: ALX3 (Homo sapiens, UniProt O95076 139-225, N203S)
Sequence of ALX3 (Homo sapiens, UniProt O95076 139-225, N203S) (O95076 139-225 N203S): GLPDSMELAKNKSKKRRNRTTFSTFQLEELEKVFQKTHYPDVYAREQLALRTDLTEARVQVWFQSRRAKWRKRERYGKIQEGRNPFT

Sequence of PROP1 (Homo sapiens, UniProt O75360 56-141) (O75360 56-141): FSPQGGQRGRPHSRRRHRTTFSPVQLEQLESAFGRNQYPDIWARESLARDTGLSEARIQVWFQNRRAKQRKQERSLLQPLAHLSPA
Sequence of MSX2 (P35548 130-214 R199I): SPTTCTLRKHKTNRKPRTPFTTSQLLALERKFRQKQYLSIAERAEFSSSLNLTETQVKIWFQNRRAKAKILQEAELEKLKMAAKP
Sequence of ALX4 (Q9H161 200-286 Q225E): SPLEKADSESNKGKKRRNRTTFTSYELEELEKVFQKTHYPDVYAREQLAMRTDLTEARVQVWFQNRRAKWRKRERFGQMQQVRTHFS
Sequence of ALX3 (Homo sapiens, UniProt O95076 139-225, L168V) (O95076 139-225 L168V): as the sequence (O95076 139-225 N203S) above, with L30V, S65N counted along it
Sequence of SHOX (Homo sapiens, UniProt O15266 103-189) (O15266 103-189): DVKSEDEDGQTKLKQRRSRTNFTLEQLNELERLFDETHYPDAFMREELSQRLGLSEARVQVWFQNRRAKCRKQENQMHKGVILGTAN
Sequence of ALX1 (Homo sapiens, UniProt Q15699 118-204, L144V) (Q15699 118-204 L144V): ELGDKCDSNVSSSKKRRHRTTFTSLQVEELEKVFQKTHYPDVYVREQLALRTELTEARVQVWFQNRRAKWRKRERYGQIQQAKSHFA
Sequence of PROP1 (Homo sapiens, UniProt O75360 56-141, F88S) (O75360 56-141 F88S): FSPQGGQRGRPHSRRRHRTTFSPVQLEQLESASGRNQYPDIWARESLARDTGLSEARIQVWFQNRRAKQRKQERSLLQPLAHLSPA
Sequence of ALX3 (Homo sapiens, UniProt O95076 139-225, L168Q) (O95076 139-225 L168Q): as the sequence (O95076 139-225 N203S) above, with L30Q, S65N counted along it
Sequence of SHOX (Homo sapiens, UniProt O15266 103-189, R173C) (O15266 103-189 R173C): as the sequence (O15266 103-189) above, with R71C counted along it
Sequence of HESX1 (Homo sapiens, UniProt Q9UBX0 95-180, F115L) (Q9UBX0 95-180 F115L): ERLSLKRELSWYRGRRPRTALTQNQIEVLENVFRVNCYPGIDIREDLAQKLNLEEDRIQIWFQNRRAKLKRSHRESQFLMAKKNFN
Sequence of ALX1 (Homo sapiens, UniProt Q15699 118-204, L144R) (Q15699 118-204 L144R): as the sequence (Q15699 118-204 L144V) above, with V27R counted along it
Sequence of ALX3 (Homo sapiens, UniProt O95076 139-225, N203Q) (O95076 139-225 N203Q): as the sequence (O95076 139-225 N203S) above, with S65Q counted along it
Sequence of ALX3 (Homo sapiens, UniProt O95076 139-225) (O95076 139-225): as the sequence (O95076 139-225 N203S) above, with S65N counted along it
Sequence of ALX1 (Homo sapiens, UniProt Q15699 118-204) (Q15699 118-204): as the sequence (Q15699 118-204 L144V) above, with V27L counted along it
Sequence of HESX1 (Homo sapiens, UniProt Q9UBX0 95-180) (Q9UBX0 95-180): as the sequence (Q9UBX0 95-180 F115L) above, with L21F counted along it
Sequence of PROP1 (Homo sapiens, UniProt O75360 56-141, R99H) (O75360 56-141 R99H): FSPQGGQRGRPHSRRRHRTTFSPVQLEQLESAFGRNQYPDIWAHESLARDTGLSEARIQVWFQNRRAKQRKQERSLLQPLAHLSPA
Sequence of HESX1 (Homo sapiens, UniProt Q9UBX0 95-180, R165K) (Q9UBX0 95-180 R165K): as the sequence (Q9UBX0 95-180 F115L) above, with L21F, R71K counted along it
Sequence of HESX1 (Homo sapiens, UniProt Q9UBX0 95-180, R109Q) (Q9UBX0 95-180 R109Q): as the sequence (Q9UBX0 95-180 F115L) above, with R15Q, L21F counted along it
Sequence of HESX1 (Homo sapiens, UniProt Q9UBX0 95-180, P111T) (Q9UBX0 95-180 P111T): as the sequence (Q9UBX0 95-180 F115L) above, with P17T, L21F counted along it

| Sequence | binding signal [1] | binding signal [2] | binding signal [3] | binding signal [4] | binding signal [5] | binding signal [6] | binding signal [7] | binding signal [8] | binding signal [9] | binding signal [10] | binding signal [11] | binding signal [12] | binding signal [13] | binding signal [14] | binding signal [15] | binding signal [16] | binding signal [17] | binding signal [18] | binding signal [19] | binding signal [20] |
| --- | --- | --- | --- | --- | --- | --- | --- | --- | --- | --- | --- | --- | --- | --- | --- | --- | --- | --- | --- | --- |
| CCCAGGCG | 6.31 upbm affinity estimate (log intensity, higher = more binding, comparable within an allelic series) | 6.92 upbm affinity estimate (log intensity, higher = more binding, comparable within an allelic series) | 6.34 upbm affinity estimate (log intensity, higher = more binding, comparable within an allelic series) | 7.04 upbm affinity estimate (log intensity, higher = more binding, comparable within an allelic series) | 6.42 upbm affinity estimate (log intensity, higher = more binding, comparable within an allelic series) | 6.32 upbm affinity estimate (log intensity, higher = more binding, comparable within an allelic series) | 6.49 upbm affinity estimate (log intensity, higher = more binding, comparable within an allelic series) |  |  |  |  |  |  |  |  |  |  |  |  |  |
| CCCAATTA | 13.2 upbm affinity estimate (log intensity, higher = more binding, comparable within an allelic series) | 12.5 upbm affinity estimate (log intensity, higher = more binding, comparable within an allelic series) | 13.1 upbm affinity estimate (log intensity, higher = more binding, comparable within an allelic series) | 9.78 upbm affinity estimate (log intensity, higher = more binding, comparable within an allelic series) | 9.78 upbm affinity estimate (log intensity, higher = more binding, comparable within an allelic series) | 11.7 upbm affinity estimate (log intensity, higher = more binding, comparable within an allelic series) | 8.14 upbm affinity estimate (log intensity, higher = more binding, comparable within an allelic series) | 13.5 upbm affinity estimate (log intensity, higher = more binding, comparable within an allelic series) | 13 upbm affinity estimate (log intensity, higher = more binding, comparable within an allelic series) | 11.9 upbm affinity estimate (log intensity, higher = more binding, comparable within an allelic series) | 8.37 upbm affinity estimate (log intensity, higher = more binding, comparable within an allelic series) | 11.6 upbm affinity estimate (log intensity, higher = more binding, comparable within an allelic series) | 12.6 upbm affinity estimate (log intensity, higher = more binding, comparable within an allelic series) | 11.6 upbm affinity estimate (log intensity, higher = more binding, comparable within an allelic series) | 11.8 upbm affinity estimate (log intensity, higher = more binding, comparable within an allelic series) | 10.7 upbm affinity estimate (log intensity, higher = more binding, comparable within an allelic series) | 10.2 upbm affinity estimate (log intensity, higher = more binding, comparable within an allelic series) | 7.5 upbm affinity estimate (log intensity, higher = more binding, comparable within an allelic series) | 12.5 upbm affinity estimate (log intensity, higher = more binding, comparable within an allelic series) | 8.52 upbm affinity estimate (log intensity, higher = more binding, comparable within an allelic series) |
| AATTAGCA | 11.6 upbm affinity estimate (log intensity, higher = more binding, comparable within an allelic series) | 11.6 upbm affinity estimate (log intensity, higher = more binding, comparable within an allelic series) | 11.6 upbm affinity estimate (log intensity, higher = more binding, comparable within an allelic series) | 9.43 upbm affinity estimate (log intensity, higher = more binding, comparable within an allelic series) | 8.94 upbm affinity estimate (log intensity, higher = more binding, comparable within an allelic series) | 10.4 upbm affinity estimate (log intensity, higher = more binding, comparable within an allelic series) | 7.45 upbm affinity estimate (log intensity, higher = more binding, comparable within an allelic series) | 12.7 upbm affinity estimate (log intensity, higher = more binding, comparable within an allelic series) | 12.2 upbm affinity estimate (log intensity, higher = more binding, comparable within an allelic series) | 11.5 upbm affinity estimate (log intensity, higher = more binding, comparable within an allelic series) | 8.31 upbm affinity estimate (log intensity, higher = more binding, comparable within an allelic series) | 11.1 upbm affinity estimate (log intensity, higher = more binding, comparable within an allelic series) | 12.2 upbm affinity estimate (log intensity, higher = more binding, comparable within an allelic series) | 11.1 upbm affinity estimate (log intensity, higher = more binding, comparable within an allelic series) | 10.9 upbm affinity estimate (log intensity, higher = more binding, comparable within an allelic series) | 10.3 upbm affinity estimate (log intensity, higher = more binding, comparable within an allelic series) | 9.83 upbm affinity estimate (log intensity, higher = more binding, comparable within an allelic series) | 7.78 upbm affinity estimate (log intensity, higher = more binding, comparable within an allelic series) | 12.2 upbm affinity estimate (log intensity, higher = more binding, comparable within an allelic series) | 8.36 upbm affinity estimate (log intensity, higher = more binding, comparable within an allelic series) |
| GAAGGCGC | 6.55 upbm affinity estimate (log intensity, higher = more binding, comparable within an allelic series) | 7.24 upbm affinity estimate (log intensity, higher = more binding, comparable within an allelic series) | 6.36 upbm affinity estimate (log intensity, higher = more binding, comparable within an allelic series) | 7.21 upbm affinity estimate (log intensity, higher = more binding, comparable within an allelic series) | 6.47 upbm affinity estimate (log intensity, higher = more binding, comparable within an allelic series) | 6.47 upbm affinity estimate (log intensity, higher = more binding, comparable within an allelic series) | 6.58 upbm affinity estimate (log intensity, higher = more binding, comparable within an allelic series) |  |  |  |  |  |  |  |  |  |  |  |  |  |
| CCAATTAG | 13.5 upbm affinity estimate (log intensity, higher = more binding, comparable within an allelic series) | 12.8 upbm affinity estimate (log intensity, higher = more binding, comparable within an allelic series) | 13.4 upbm affinity estimate (log intensity, higher = more binding, comparable within an allelic series) | 10.3 upbm affinity estimate (log intensity, higher = more binding, comparable within an allelic series) | 10.5 upbm affinity estimate (log intensity, higher = more binding, comparable within an allelic series) | 12.2 upbm affinity estimate (log intensity, higher = more binding, comparable within an allelic series) | 8.12 upbm affinity estimate (log intensity, higher = more binding, comparable within an allelic series) | 13.6 upbm affinity estimate (log intensity, higher = more binding, comparable within an allelic series) | 13.1 upbm affinity estimate (log intensity, higher = more binding, comparable within an allelic series) | 12 upbm affinity estimate (log intensity, higher = more binding, comparable within an allelic series) | 8.31 upbm affinity estimate (log intensity, higher = more binding, comparable within an allelic series) | 11.7 upbm affinity estimate (log intensity, higher = more binding, comparable within an allelic series) | 12.7 upbm affinity estimate (log intensity, higher = more binding, comparable within an allelic series) | 11.9 upbm affinity estimate (log intensity, higher = more binding, comparable within an allelic series) | 12.1 upbm affinity estimate (log intensity, higher = more binding, comparable within an allelic series) | 10.9 upbm affinity estimate (log intensity, higher = more binding, comparable within an allelic series) | 10.4 upbm affinity estimate (log intensity, higher = more binding, comparable within an allelic series) | 7.63 upbm affinity estimate (log intensity, higher = more binding, comparable within an allelic series) | 12.7 upbm affinity estimate (log intensity, higher = more binding, comparable within an allelic series) | 8.47 upbm affinity estimate (log intensity, higher = more binding, comparable within an allelic series) |
